Structures are written as SMILES. In all, about 68,000 compounds went through this assay and about 2,700 (4%) showed an effect of 50% or more. Shown is part of a subset that was picked to be rich in strong results.

The test system of the test is Plasmodium berghei. Briefly: Screen against P. berghei liver stage (PbLuc), transformed with Luciferase, at 2uM. The class given is functional, HepG2. Particulars: tested at 2 uM.
As for `Cc1ccnc(NC(=O)c2c(C)oc(C)c2C)c1`, the INHIBITION was found to be -18.78%.
As to `FC(F)(F)c1ccc2[nH]c([C@H]3CCNC3)nc2c1`, the INHIBITION is listed as 62.8%.
Take `O=c1cccnn1CC1CN(CC2CCCC2)Cc2nccn2C1` (configuration not stated): the INHIBITION is 52.83%.
The figure for `CS(=O)(=O)Nc1cccc(C(=O)Nc2ccc3c(c2)C(=O)NC3)c1` is -7.99%; for `CCN(CC)S(=O)(=O)N(CC)Cc1ccc2c(c1)OCCO2` it is -3.05%; for `Cc1cc(NCCS(C)(=O)=O)nc2ccccc12` it is -0.6%.
The value for `COCC1c2c(cnn2C)CCN1Cc1ccsc1` (configuration not stated) was -61.95%; that for `Cc1ccc(-c2noc([C@@H]3C[C@H](NC(=O)CC(C)(C)C)CN3C)n2)cc1` was 29.3%.
Take `Cc1nc(C)n(CC2CN(c3ccc(C#N)cn3)CCO2)n1` (configuration not stated): the INHIBITION is -16.42%.
The value for `Cc1noc([C@@H]2C[C@H]3CN(C(=O)C4CCN(C)CC4)C[C@H]3O2)n1` was 33.12%; that for `COCCN(Cc1cccc(O)c1)Cc1ccccc1F` was 35.48%; that for `COCCOC1CCN(C(=O)NCc2coc3ccccc23)CC1` was 40.88%.
The figure for `CC[C@@H](CO)NC(=O)c1cc(COc2ccc(OC)cc2Cl)[nH]n1` is 69.67%.
The figure for `c1cncc(COCc2nnc3n2CCN(Cc2cccs2)C3)c1` is 29.95%; for `Cn1ccc2ccnc(CC3CN(C(=O)c4cscn4)C3)c21` it is 52.82%.
In the case of `COc1cc(CNCC(C)O)cc(Cl)c1OCc1ccc(C)cc1` (configuration not stated), the INHIBITION is 44.51%.
The value for `O=C(c1cscn1)N1CCC2(CCN(Cc3nccs3)C2)CC1` was -14.66%; that for `Cc1cccc2cc(C(=O)N3CCC(F)(F)CC3)n(C)c12` was 28.1%.
The value for `CN1CC(=O)N(c2ccccc2)CC12CCN(CCO)C2` (configuration not stated) was 65.73%; that for `Cc1ccc2cc(C3(O)CCN(C)CC3)ccc2n1` was 8.88%; that for `CNC(=O)c1cccc(NC(=O)NCc2ccccc2)c1C` was -7.16%.
As to `N#Cc1cccc(CN2CC[C@@H]3CN(c4ncccn4)CCO[C@@H]3C2)c1`, the INHIBITION is given as 14.94%.
The figure for `Cc1ccc(CN2C[C@H]3CN(C(=O)c4ccno4)CCN3C2=O)cc1` is 2.66%; for `CC[C@@H]1N(CC2CC2)CCC[C@]12CCC(=O)N2` it is 10.49%; for `O=C1NCC2(CCCN(C(=O)c3ccc4c(c3)OCCO4)CC2)O1` (configuration not stated) it is 24.36%.
The value for `Cc1ccc2c(n1)N(C)CCN(Cc1ccco1)C2` was 29.89%.
The figure for `CC(C)c1cc(NC(=O)CNC2CCCN(c3cccnn3)C2)on1` (configuration not stated) is 53.98%; for `CCOc1ccc(Cl)c(C(=O)NCCC(=O)Nc2ccncc2)n1` it is 39.54%.
For `COc1ccccc1C1(CNc2ccnc(C(=O)N(C)C)c2)CC1`, the INHIBITION was found to be 67.44%.
For the molecule `CCCc1noc(C2CCN(S(=O)(=O)c3cccs3)CC2)n1`, the INHIBITION stood at -64.06%.
With `O=C(CCOCC(F)(F)F)N1CCCC(n2ccnc2)C1` (configuration not stated), the INHIBITION is 2.21%.
The figure for `COCc1ncc(CN2CCC3(CCNCC3)CC2)cn1` is -8.84%; for `COCC(O)CN1CCC(NC(=O)c2ccccc2Cl)CC1` (configuration not stated) it is -41.8%.
The value for `Cc1noc(C)c1CNCc1ccccc1N(C)C1CCN(C)CC1` was 50.46%.
The figure for `COCCNC(=O)Nc1ccc(-n2cncn2)c(F)c1` is 0.26%; for `Cc1cncc(C2CCCN(C(=O)c3c[nH]c(=O)[nH]c3=O)C2)n1` (configuration not stated) it is 50.72%; for `CCCC(=O)N(CCCN1CCOCC1)c1nc2c(C)c(C)ccc2s1` it is -3.67%.
Regarding `CCC(CO)N(Cc1ccco1)Cc1c(C)nn(C)c1Cl` (configuration not stated), the INHIBITION was determined as -10.67%.
With `CN(C)C(=O)[C@@H]1C[C@@H]2[C@@H](CCN2Cc2nccs2)O1`, the INHIBITION is 55.11%.
The figure for `COC(=O)CN(C(=O)c1ccc(Cl)o1)c1cccc(F)c1` is 34.65%.
The figure for `CCC(CC)c1cc(CNC(=O)N2CCC(CO)CC2)on1` is -11.8%; for `O=C1CN(C(=O)c2cccc(OCc3cscn3)c2)CCN1` it is -7.02%; for `Cn1ccc(C(=O)N2CCC(c3cc(CCO)n(C)n3)C2)n1` (configuration not stated) it is -14.3%.
The figure for `CCN1CCCC(C)(C(=O)NCc2nncn2CCc2ccccc2)C1` (configuration not stated) is -4.93%.
On to `COc1cccc(OCC2CCCN(C(=O)CCc3cc(O)no3)C2)c1` (configuration not stated), for which the INHIBITION amounted to -29.65%.
The value for `CCCc1nc2c(c(C)c(C)n2Cc2ccccn2)c(N)c1CC` was -17.84%; that for `CC(C)c1nc(C2CCCN2CC(=O)N2CCNC2=O)no1` (configuration not stated) was 57.33%.
The value for `Cc1cc(C[S+]([O-])CC(=O)Nc2c(C)cccc2C)no1` (configuration not stated) was 51.21%; that for `CCc1nccn1C1CCCN(C(=O)c2cncnc2C)C1` (configuration not stated) was 4.41%.
The value for `COCCN1CCCC(O)(CN2CCCN(c3ncccn3)CC2)C1=O` (configuration not stated) was 31.35%; that for `CC(=O)N(Cc1ncc(C)o1)C1CCN(CCc2cnn(C)c2)C1` (configuration not stated) was 9.83%.
Consider `Cc1ccc2c(c1)c(CNC(=O)C1CCCN(CC(N)=O)C1)nn2C` (configuration not stated), for which the INHIBITION is listed as -1.87%.
Take `CC1CCN(CC(O)CNc2ccc(Cl)cn2)CC1` (configuration not stated): the INHIBITION is reported as 58.9%.
The value for `CCOCC1CN(Cc2cnn(C)c2)Cc2nn(CC3CC3)cc21` (configuration not stated) was -50.35%; that for `O=C(NC1CCCC1)N1CC[C@H]2[C@H]1CCN2c1nncs1` was 49.25%; that for `Cc1cc(C)c(CNC(=O)NCCOc2ccc3c(c2)CCC3)c(=O)[nH]1` was 14.11%.
Take `c1cncc(-c2ccc3c(c2)C2(CC3)CCN(c3nncs3)CC2)c1`: the INHIBITION was 12.3%.
With `Cn1cc(C(=O)Nc2ccc3c(c2)CN(C(=O)C2CC2)CC3)nn1`, the INHIBITION amounted to 0%.
For the molecule `Cc1cccc(C2CC(=O)Nc3c2c(=O)[nH]n3C(C)C)c1` (configuration not stated), the INHIBITION is -36.73%.
The figure for `CCc1cc(C(=O)N[C@H]2CN(CCS(C)(=O)=O)C[C@@H]2C2CC2)[nH]n1` is -90.7%; for `Cc1ccc(S(=O)(=O)N(C)CC(C)O)c(F)c1` (configuration not stated) it is 56.69%; for `CC(C)NC(=O)c1cc2c(c3ccccc3n2C)n1C(=O)N(C)C` it is 9.21%.
The figure for `O=C(NCc1nnc2n1CCCCC2)N1CCc2sccc2C1` is 32.11%.
For `CCOC(C)C(=O)NCCNS(C)(=O)=O` (configuration not stated), the INHIBITION is recorded as 8.41%.
The value for `CCc1n[nH]c(C2CN(C(=O)c3cnc(C)nc3CC)CCO2)n1` (configuration not stated) was 39.07%; that for `Cc1nc(C)c(S(=O)(=O)NC(=O)c2ccsc2)s1` was 68.08%; that for `Cc1nn(CC(=O)N(C)Cc2nncn2C(C)C)c(=O)c2ccccc12` was -0.47%.
The figure for `CC(C(=O)Nc1ccc2ccccc2c1)N1CCC(n2ccnc2)CC1` (configuration not stated) is -17.84%.
Take `CCc1nccn1C1CCCN(C(=O)c2csc(COC)n2)C1` (configuration not stated): the INHIBITION is 24.15%.
The figure for `Cc1nc(-c2ccncc2)ncc1C(C)NC(=O)CN1CCCC1=O` (configuration not stated) is 28.62%; for `Cc1noc(-c2ccnc(Oc3cccc(CN4CCCC4)c3F)c2)n1` it is 43.15%; for `CN(Cc1cnn(C)c1)C(=O)NCc1cc(Br)cs1` it is 31.78%.
On to `c1cnc(N2CCC(c3nccn3CC3CC3)CC2)nc1`, for which the INHIBITION is recorded as 18.81%.
The value for `Cn1c2c(ccc1=O)CC(NC(=O)c1ccsc1)CC2` (configuration not stated) was 0.57%.
Regarding `CS(=O)(=O)CCC(=O)Nc1ccsc1`, the INHIBITION is listed as 10.22%.
The figure for `c1ccc(C2CCCN2Cc2nc(-c3cnccn3)no2)nc1` (configuration not stated) is -5.19%; for `Cc1cnn(CC2CCCN2c2ncnc3ccsc23)c1` (configuration not stated) it is 53.33%; for `CC(Cn1cccn1)NC(=O)NCCc1cccs1` (configuration not stated) it is -26.87%.
The value for `CC(C(=O)N1CCN(c2ccccc2)CC1)n1cc(Br)cn1` (configuration not stated) was -34.08%.
As for `CC(C)n1cc(C(=O)NCCN(C)C)c2n[nH]c(=O)c-2c1`, the INHIBITION amounted to 9.1%.
The value for `c1cncc(COCC2CN(Cc3ccco3)Cc3ccnn3C2)c1` (configuration not stated) was 1.22%; that for `Cc1ncsc1CCN(C)C(=O)c1ccc(CN2CCCCC2)cc1` was -20.75%.
The value for `CCS(=O)(=O)N1CCc2ccc(NC(=O)Nc3cccc(F)c3)cc21` was 78.93%; that for `COc1ccc(CCNCc2c(C)nn(C)c2N(C)C)cc1OC` was 7.74%; that for `COc1ccccc1OCCNCc1c(C(C)C)nn(C)c1N(C)C` was 7.64%.
The value for `N#Cc1c(N2CCN(CC3CCOC3)CC2)nc2ccccn12` (configuration not stated) was 83.18%; that for `O=C(Nc1ccc(F)c(Br)c1)N1CCCC1` was -5.87%.
On to `O=c1c(NCc2ccncc2)c(NCC(O)CN2CCOCC2)c1=O` (configuration not stated), for which the INHIBITION worked out at 1.08%.
The figure for `CC1(C(=O)NCc2cccnc2Oc2ccc(F)cc2F)CCCNC1` (configuration not stated) is -20.29%; for `CCc1noc(C(C)N2CCN(c3ccc(C#N)cn3)CC2)n1` (configuration not stated) it is -30.71%; for `Cc1ncnc2c1CCN(Cc1ccc3c(c1)OCO3)CC2` it is -39.9%.
As for `CC(C)c1nnc(N2C[C@H]3CC[C@@H](C2)N(Cc2ccccc2)C3)s1`, the INHIBITION was determined as -23.49%.
The value for `NS(=O)(=O)c1cnn(CCC(=O)N(Cc2ccccc2)C2CC2)c1` was -102.2%; that for `Cc1n[nH]c(=O)c2c(NC(=O)CN3CCC(C)CC3)oc(C)c12` was 26.2%.
The value for `Cc1cc(CS(=O)(=O)NC2CCCc3ccccc32)on1` (configuration not stated) was 57.34%; that for `N#Cc1ccccc1CN1C[C@H]2CC[C@@H](C1)N(Cc1cscn1)C2=O` was -66.52%.
The value for `COC(=O)c1sc2cccc(F)c2c1CNC(=O)C1CCOC1` (configuration not stated) was 33.02%.
`CN(C)CC(=O)N1CCc2sc(C(=O)N3CCN(C)CC3)cc21`: the INHIBITION stood at 34.93%.
The figure for `Cc1cc(C)cc(CN2CCN(Cc3cccc(CCN)c3)CC2=O)c1` is 61.75%; for `Cc1ccc(C)n1-c1c(C(=O)NCC(C)N(C)C)cnn1C` (configuration not stated) it is 28.5%; for `CC(C)c1nnc2n1CCN(C(=O)c1ccc3c(c1)COC3)C2` it is 57.75%.
The value for `O=C(c1ccc2c(c1)[nH]c(=O)n2C1CCC(O)CC1)N1CCOCC1` (configuration not stated) was 42.8%; that for `COC1(CNC(=O)c2ccoc2)CCSC1` (configuration not stated) was 28.5%.
The figure for `CCN(C(=O)NCc1cccnc1N(C)C)C(C)c1cccnc1` (configuration not stated) is 57.75%.
On to `Cc1nc(CN2CCCN(C(=O)c3c(C)oc(C)c3C)CC2)cs1`, for which the INHIBITION was found to be 59.54%.
The figure for `COc1ccc(CNC(Cc2ccsc2)c2ncccc2C)cc1OC` (configuration not stated) is -31.69%; for `CN1CCc2nc(C3CCCN(S(=O)(=O)N4CCCC4)C3)ncc2C1` (configuration not stated) it is -1.51%.

The values are drawn from ChEMBL document CHEMBL4513216, “Probing the Open Global Health Chemical Diversity Library for Multistage-Active Starting Points for Next-Generation Antimalarials” (ACS Infect Dis, 2020).
